Compound activity from PubChem.
D2 ag-1: activates the human D2 dopamine receptor. HEK293 T-REx D2 cells, calcium flux agonist mode. 340,000 tested, 0.53% active. AID 485358. P14416. activation, % at 2 µM;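 active = activation over 3 SD above normal in the single-dose calcium agonist read, cut at about 30% in these data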; note: 0% is about no effect
Target sequence (P14416 whole entry, looked up): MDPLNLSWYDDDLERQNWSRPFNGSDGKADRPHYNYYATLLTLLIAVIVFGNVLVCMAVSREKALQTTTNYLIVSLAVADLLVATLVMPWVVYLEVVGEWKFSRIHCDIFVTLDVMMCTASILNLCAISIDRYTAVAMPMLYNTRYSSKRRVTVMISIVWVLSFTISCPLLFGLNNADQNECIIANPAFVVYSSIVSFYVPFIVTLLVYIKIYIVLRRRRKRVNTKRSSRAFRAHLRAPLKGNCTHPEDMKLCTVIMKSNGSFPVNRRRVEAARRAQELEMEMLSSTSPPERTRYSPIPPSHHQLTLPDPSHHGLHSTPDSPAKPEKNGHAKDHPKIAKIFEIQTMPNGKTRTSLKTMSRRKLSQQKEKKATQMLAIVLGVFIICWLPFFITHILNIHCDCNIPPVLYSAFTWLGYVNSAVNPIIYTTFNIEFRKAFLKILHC
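Tetracycline-induced HEK293 Trex cells with D2 receptor force-coupled to calcium signaling, plated overnight at 30 C and loaded with no-wash calcium dye. Calcium flux read kinetically for 180 s after compound addition; responses flag agonists.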
D2 PAM-1: human D2 receptor positive allosteric modulation; DiscoveRx D2 beta-arrestin cells, luminescence, 90 min; 100% = 57 uM dopamine signal; AID 624464; 360,000 tested, 0.23% active; potentiation, % (no concentration beside the values); P14416; in the data active = potentiation above about 50%
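PathHunter D2 cells, attached overnight at 37 deg C, received compound in DMSO plus dopamine at EC20 (50 nM final) for 90 min at 37 deg C. Beta-arrestin recruitment was read as luminescence after 1 h with detection reagent at ambient temperature.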
D2 PAM-2: positive allosteric modulators of human D2 dopamine receptor; P14416; HEK293 T-REx D2, calcium flux, EC20 dopamine potentiation; potentiation, % at 10 µM; 340,000 tested, 0.34% active; AID 485347;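 active = potentiation over 3 SD above the plate norm, cut at about 30% in these data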; note: 0% is about no effect
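Calcium flux readout, no-wash dye, 1 read/s. Inducible HEK293 Trex D2 line, overnight 30 C. Compound alone 180 s (agonist flags), then EC20 dopamine, another 180 s to score potentiation.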
D2 ag-2: agonists of human D2 dopamine receptor (beta-arrestin); 360,000 tested, 0.084% active; DiscoveRx PathHunter D2 beta-arrestin, luminescence, 90 min; 100% = 57 uM dopamine signal; P14416; activation, % (no concentration beside the values); in the data active = activation above about 40%
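DiscoveRx PathHunter D2 beta-arrestin cells (2,100/well) attached overnight, then compound-stimulated 90 min at 37 C in HBSS/10 mM HEPES/0.1% Tween-20 buffer; beta-galactosidase complementation read by luminescence after 1 h at ambient temperature. Dopamine 57 uM final (EC100) as control.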
D2 antagonist: antagonizes the human D2 dopamine receptor. HEK293 TREx D2 cells, calcium flux, dopamine EC80. AID 485344. P14416. 340,000 tested, 2% active. inhibition, % at 10 µM; in the data active = inhibition above about 30%; inactive = below that, where a call was filed; note: 0% is about no effect
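Dopamine at EC80 is the agonist stimulus; test compounds precede it by 180 s. Calcium flux read kinetically in a force-coupled, inducible HEK293 T-REx D2 cell line.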
* hit, by the source's call; u = inconclusive; x = no result given. Most compounds without a hit are left out; they make up all but 2.4% or so of the library.

SMILES	D2 ag-1	D2 PAM-1	D2 PAM-2	D2 ag-2	D2 antagonist
OC(COc1ccc2c(c1)OCO2)CN1CCc2ccccc2C1 (configuration not stated)	1	-32	-25	0	42*
COc1cc(/C=C2\CC/C(=C\c3ccc(OCCO)c(OC)c3)C2=O)ccc1OCCO	76*	9	21	10	0
O=c1[nH]c(CN2CCN(C/C=C/c3ccccc3)CC2)nc2ccccc12	29	-24	-27	0	63*
OCC[C@@H]1C[C@@H](O)[C@H](O)[C@]2(OCCCc3ccccc32)O1	1	-2	-2	-1	-10
CCc1cccc(CN2CCC(CNC(=O)Nc3ccc(Cl)cc3)CC2)c1	0	-21	-17	-4	35*
CCOCCCNCc1ccc(OCCC(C)C)c(OC)c1	-1	-8	-9	-6	35*
Cc1ccc2oc(=O)cc(CN3CCN(Cc4ccccc4)CC3)c2c1	-1	-13	-21	0	52*
CC1=CC(c2ccccc2)n2nc(NS(=O)(=O)c3ccc(C)cc3)nc2N1 (configuration not stated)	-1	-5	-3	0	121*
O=[N+]([O-])c1nn(-c2ccc3c(c2)OCCO3)n(O)c1=NCc1ccc(F)cc1Cl	0	7	2	2	6
O=S(=O)(c1ccc(-c2cc(C(F)(F)F)on2)s1)N1CCN(c2ccc(F)cc2)CC1	0	x	-10	x	x
COc1ccccc1C/C(N)=N/OC(=O)c1cccc([N+](=O)[O-])c1C	-1	136*	-1	u	5
CC(COc1ccccc1)N1CCC(CO)(CCc2ccccc2)CC1 (configuration not stated)	17	-15	-17	-1	52*
Cc1ccc(CC(=O)NC2CCN(Cc3ccccc3)CC2)cc1	0	-12	-14	-2	-3
Cc1c2ccccc2nc2c(F)c(NC(C)C)c(F)c(F)c12	45*	5	2	2	28
CC(C)CNC(=O)COC(=O)c1ccc([N+](=O)[O-])cc1Cl	-1	57*	0	3	-6
CCCSc1nc2c(cnn2-c2ccccc2)c(=O)[nH]1	-1	-5	41*	-4	3
Cc1cccc(CCn2c(=O)c3ccccc3n(Cc3cccc(F)c3)c2=O)c1	0	x	-1	x	x
Cc1ccccc1C(=O)NC1CC2CCCC(C1)N2Cc1ccccc1 (configuration not stated)	-2	0	-20	-6	71*
CC(=O)Nc1ccc(NC(=O)C(C)OC(=O)CC2CCCC2)cc1 (configuration not stated)	-1	9	1	-2	0
Clc1ccccc1OCCCCN1CCCCC1	1	-5	-28	-5	77*
COc1ccc(NC(=O)C(C)N2Cc3ccccc3C2=O)cc1OC (configuration not stated)	1	x	1	x	x
CCCCOc1ccc(NC2=NC3(CCCCC3)N=C(N)N2)cc1	1	-2	18	-1	35*
CC(=O)c1ccc(NC(=S)N2CCC(Cc3ccccc3)CC2)cc1	-1	-12	-6	-3	32*
O=C(CCN1C(=O)CSc2ccccc21)Nc1ccc(OC(F)(F)F)cc1	0	-4	-17	-1	51*
CCN(c1ccccc1)S(=O)(=O)c1ccc2[nH]c(=O)c(=O)[nH]c2c1	-3	-4	x	-6	33*
SMILES	D2 ag-1	D2 PAM-1	D2 PAM-2	D2 ag-2	D2 antagonist
COc1cc2c(cc1OC)-c1n[nH]c(=S)n1C(C)(C)C2	2	-31	35*	-4	-1
CCc1cc2c(NC(Cc3c[nH]c4ccccc34)C(=O)O)nc(C)nc2s1 (configuration not stated)	-2	4	-1	4	34*
CN1CCN(c2nc(Nc3ccccc3)nc(N)c2[N+](=O)[O-])CC1	-1	-17	-25	-2	83*
O=C(CCN1CCN(C(c2ccccc2)c2ccccc2)CC1)N/N=C/c1ccc(O)cc1	-3	-27	-19	-3	-11
Cc1cc(C)cc(OCc2cc(=O)n3c(-c4ccccc4)csc3n2)c1	1	x	1	x	x
Cc1[nH]c(=O)[nH]c(=O)c1S(=O)(=O)Nc1ccc(Oc2ccccc2)cc1	0	3	6	-2	-8
Cc1ccc(C)c(CSc2nc(-c3ccccc3F)nc3c2Cc2c(CO)cnc(C)c2O3)c1	1	x	-6	x	x
Cc1c(C(=O)OC(C)C)sc(NC(=O)C2c3ccccc3Oc3ccccc32)c1C(=O)OC(C)C	1	x	-5	x	x
CCOc1ccc(C(C)NC(=S)NC2CCCCC2)cc1 (configuration not stated)	x	14	x	1	x
CCCCCn1c(CN2CCCCC2CC)nc2c1c(=O)n(C)c(=O)n2C (configuration not stated)	0	-4	55*	0	4
CCc1ccc2oc(=O)cc(CN3CCN(Cc4ccccc4)CC3)c2c1	0	-25	-21	-4	39*
O=c1c2oc3ccccc3c2n(Cc2ccccc2Cl)c(=O)n1Cc1ccc2c(c1)OCO2	0	x	-6	x	x
Cc1cccc(-c2nnn3c2nc(NCCc2ccc(S(N)(=O)=O)cc2)c2cc(Cl)ccc23)c1	1	x	15	x	x
CCOC(=O)Cn1ncc(-c2ccccc2)c1N	0	20	-6	-2	57*
CCOc1ccc(Cn2c(CNS(=O)(=O)c3ccc([N+](=O)[O-])cc3)nc3cccnc32)cc1	0	x	8	x	x
COC(=O)C1=C(C)N(c2ccc(Cl)c(Cl)c2)C(=O)C1	1	-23	-4	-3	32*
CCOC(=O)C1=C(Cn2cnc3ccccc32)NC(=O)NC1c1cc(C)ccc1C (configuration not stated)	1	u	10	u	-10
COc1cccc(CC(=O)NCc2ccc3c(c2)CCN3C(C)=O)c1	0	x	-6	x	x
CC1(C(=O)OCC(=O)NC(=O)NCc2ccccc2)CC1(Cl)Cl (configuration not stated)	1	0	6	-2	31*
CCCc1cc(C(N)=O)c(NC(=O)c2ccoc2C)s1	2	-11	x	-5	31*
Cc1ccc(/C=C/C(=O)c2cc(Br)ccc2OC(=O)c2ccco2)cc1	1	-2	-6	-3	35*
COc1ccc(C(NC(=O)C2CCN(Cc3ccc(Oc4ccccc4)cc3)CC2)c2ccccc2C)cn1 (configuration not stated)	x	-12	x	-5	x
O=C(CNC(=O)c1ccccc1Cl)OCc1cc(=O)n2nc(C3CC3)sc2n1	0	x	-14	x	x
Cc1cccc(-c2nc(CCNC(=O)c3ccccc3Br)cs2)c1	2	x	1	x	x
CC1CCCN(C(=O)CSc2c3c(nc4cc(Cl)ccc24)CCCC3)C1 (configuration not stated)	-1	x	2	x	x
COc1ccc(-n2c(SCC(=O)Nc3nnc(C)s3)nc3c([nH]c4ccccc43)c2=O)cc1	0	x	-5	x	x
COc1ccccc1N(CC(=O)NCc1ccco1)C(=O)CCC(=O)Nc1ccccn1	-1	3	32*	-1	-7
CCOC(=O)c1c(S(=O)(=O)N2CCCC(C(=O)Nc3cccc(CC)c3)C2)c(C)n(CC)c1C (configuration not stated)	1	x	17	x	x
CCN(CCCNC(=O)c1ccc(Sc2ccc(F)cc2)c(NC(C)=O)c1)c1ccccc1	x	x	14	x	x
